According to PubChem BioAssay (EPA / NIEHS):
Some structures have more than one record in an assay (separate samples or runs), and their calls can disagree. The source made the active and inactive calls. Rule for the calls: active = hit-call score of the fitted dose curve at least 0.9, where 1 is the maximum; inactive = score below 0.9.

Assay: ATG_GATA_CIS: Attagene CIS-FACTORIAL HepG2 Assay for human GATA Binding Protein (AID 2282944)
Settings: HepG2 GATA cis-element reporter, Attagene multiplex mRNA; actives raise or lower the signal
Experimental: ATG_CIS is a cell-based, multiplexed-readout assay that uses HepG2, a human liver cell line, with measurements taken at 24 hours after chemical dosing in a 24-well plate.ATG_GATA_CIS is one of 52 assay component(s) measured or calculated from the ATG_CIS assay. It is designed to make measurements of mRNA induction, a form of inducible reporter, as detected with fluorescence intensity signals by Reverse transcription polymerase chain reaction (RT-PCR) and Capillary electrophoresis technology.Data from the assay component ATG_GATA_CIS was analyzed into 1 assay endpoint. This assay endpoint, ATG_GATA_CIS, was analyzed with bidirectional fitting relative to DMSO as the negative control and baseline of activity. Using a type of inducible reporter, measures of mRNA for gain or loss-of-signal activity can be used to understand the reporter gene at the transcription factor-level as they relate to the gene GATA1. Furthermore, this assay endpoint can be referred to as a primary readout, because this assay has produced multiple assay endpoints where this one serves a reporter gene function. To generalize the intended target to other relatable targets, this assay endpoint is annotated to the dna binding intended target family, where the subfamily is GATA proteins.
Human liver HepG2 cells are transiently transfected with multiple reporter transcription units (MRTUs) in 6-well plates using FuGene 6 reagent (Roche; 3 ml FuGene/1 mg DNA). The MRTU constructs are regulated by a cis-regulating element (promoter). […] A major difference between the CIS and TRANS system is that in CIS activities of endogenous TFs are measured, whereas the TRANS assay evaluates changes in activities of exogenous, chimeric NR-Gal4 proteins. […] At the end of 24 hour incubation, total RNA was isolated using TriZol reagent (Invitrogen). The isolated RNA is then reverse-transcribed using oligo(dT) primer and Mo-MLV reverse transcriptase (Invitrogen) with DNAse I (Ambion) treatment for 30 min. The one-tenth of the produced cDNA was amplified by PCR using Taq DNA polymerase (Invitrogen) and two reporter sequence-specific primers. The PCR products were fluorescently labeled by primer extension with 6-arboxyfluorescein (6-FAM) 5'-labeled reporter sequence-specific primer (2 min at 95 C, 20 s at 68 C and 10 min at 72 C) and these products were digested with 5U of HpaI (New England Biolabs) for 2h at 37 C. The fragments were purified using Qiaquick PCR columns (Qiagen), analyzed on an ABI 3130xL genetic analyzer (Applied Biosystems) with peak positions identified by using a set of X-rhodamine (ROX)-labeled MapMarker1000 molecular weight standards (BioVentures). The raw capillary electrophoresis data was processed using Attagraph software (Attagene).

outcome, inactive:
O=C(O)CCC(F)(F)C(F)(F)C(F)(F)C(F)(F)C(F)(F)C(F)(F)F
CCCCCCCC(OC)OC
O=C(Nc1ccc(Cl)c(Cl)c1)c1cc(Cl)cc(Cl)c1O
FC(F)(F)C1(F)C(F)(F)C(F)(F)C(F)(F)C1(F)F
CCCCC(CC)C(=O)OCCOCCOCCOCCOC(=O)C(CC)CCCC (stereo not given)
NC(=NCCCCCCN=C(N)/N=C(\N)Nc1ccc(Cl)cc1)/N=C(\N)Nc1ccc(Cl)cc1
FC(F)(F)C(F)(F)C(F)(F)C(F)(F)I
COC(=O)C(F)(F)C(F)(F)C(F)(F)C(F)(F)C(F)(F)F
CCCCCCCCC1CCC(=O)O1 (stereo not given)
CCCCc1oc2ccccc2c1C(=O)c1cc(I)c(OCCN(CC)CC)c(I)c1
CCCCCCCCCCCC(=O)O
O=CC(F)(F)C(F)(F)C(F)(F)F
CCOCCOCC
O=C(c1ccccc1)c1ccccc1
C=CC(=C)CC/C=C(\C)CCC=C(C)C
COC(=O)C(F)(F)C(F)(F)C(F)(F)F
O=C1c2ccccc2C(=O)c2c(O)c(O)cc(O)c21
Cc1ccc(C)c(S(=O)(=O)O)c1
CC1=CC(=O)c2ccccc2C1=O
O=C(O)c1cccc(C(=O)O)n1
Cc1cc(=O)oc2cc(O)ccc12
CCO[Si](C)(C)OCC
C=CC(=O)OCCC(F)(F)C(F)(F)C(F)(F)C(F)(F)C(F)(F)C(F)(F)F
O=C(NCc1ncc(C(F)(F)F)cc1Cl)c1c(Cl)cccc1Cl
CCCCCCCCCCCC[N+](C)(C)CCCCCCCCCCCC
CCN(CCC#N)c1ccccc1
O=C(CC(=O)C(F)(F)C(F)(F)C(F)(F)F)c1cccs1
CCCCCc1ccc(O)cc1
NC(C(F)(F)F)C(F)(F)F
CCCCCCCCCCCCCCCC(=O)OC
CCOC(C)=O
CC1CCC(C(=O)O)CC1 (stereo not given)
C[C@]12CC[C@@H]3c4ccc(O)cc4CC[C@H]3[C@@H]1CC[C@@H]2OC(=O)CCC1CCCC1
CCC(=O)C=Cc1ccc(OC)cc1
OCC(CO)(CBr)CBr
O=C1OC2(c3ccccc31)c1cc(I)c(O)c(I)c1Oc1c2cc(I)c(O)c1I
O=CC(F)(F)C(F)(F)C(F)(F)C(F)F
O=S(=O)(O)C(F)(F)C(F)(F)C(F)(F)C(F)(F)C(F)(F)C(F)(F)C(F)(F)C(F)(F)C(F)(F)C(F)(F)F

AC50, active:
COc1ccccc1NC(=O)c1cc2ccccc2cc1O 41.1 µM
CCOC(C)=O 100 µM
